PubChem BioAssay (NCATS)
Inconclusive results are not listed. Unless noted, calls come from the whole dose curve; as a rule, active = well fitted curve in either direction with a large enough effect (not every such curve was filed as active); inconclusive = small, poorly fitted or top-dose-only effect, or another doubt; inactive = flat fitted curve, though single readings scatter.

Experiments:
[1] = AP1 Signaling Pathway (AID 357); details: ME-180 AP-1-bla reporter, EGF-induced, beta-lactamase ratio, 5 h; at 17.2 µM (top of the series) unless noted;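 note: ME-180 reporter cells stimulated with EGF at its EC50 level; % is set by controls: 0 for no effect and ±100 for the full control effect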
Summary of the method: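 In this screen, ME-180 cells in Opti-MEM with 0.5% dialyzed FBS received EC50 EGF and compound titrations for 5 h. AP-1 reporter beta-lactamase was detected via CCF4 ratio, giving AC50 for positive and negative modulators.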

[2] = NFAT Signaling Pathway (AID 444); details: Jurkat NFAT-bla M1, carbachol, beta-lactamase ratio, 5 h; at 17.2 µM (top of the series) unless noted;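 note: carbachol stimulus at about its EC50 of 1 µM final; % is set by controls: 0 for no effect and ±100 for the full control effect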
Summary of the method: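 Jurkat cells with NFAT-driven β-lactamase reporter and co-expressed M1 receptor, stimulated with carbachol (final 1 uM, ~EC50), compound titration, 5 h at 37 °C. CCF4 loaded 1 h at RT; 460/530 nm ratio gave %activity and AC50.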

[3] = Stat Signaling Pathway (AID 446); details: ME-180 (cervical carcinoma) SIE beta-lactamase reporter, IL-6 stimulated, 5 h; at 17.2 µM (top of the series) unless noted;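 note: ME-180 cervical cancer cells given 40 pM IL-6 alongside compound; SIE-controlled beta-lactamase reporter measured as 460/530 nm FRET emission ratio; % is set by controls: 0 for no effect and ±100 for the full control effect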
Summary of the method: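 Normalization used AC90 stimulation (300 pM IL-6) and AC90 inhibition (125 nM pan-JAK inhibitor at 40 pM IL-6). The underlying signal is SIE-driven beta-lactamase in ME-180 cells after 5 h IL-6 exposure with compound.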

[4] = molecular target: Glucocorticoid receptor (Homo sapiens) (UniProt P04150); experiment: GR-GFP Redistribution (AID 450;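 active = compounds whose dose series gives a full or clear partial fitted curve of increased nuclear translocation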; note: potency is the fitted concentration of half-maximal effect); details: U2OS GR-GFP nuclear translocation, laser cytometry, 2 h; series mostly up to 20.6 µM
Chain of Glucocorticoid receptor (Homo sapiens) (P04150 whole entry, looked up): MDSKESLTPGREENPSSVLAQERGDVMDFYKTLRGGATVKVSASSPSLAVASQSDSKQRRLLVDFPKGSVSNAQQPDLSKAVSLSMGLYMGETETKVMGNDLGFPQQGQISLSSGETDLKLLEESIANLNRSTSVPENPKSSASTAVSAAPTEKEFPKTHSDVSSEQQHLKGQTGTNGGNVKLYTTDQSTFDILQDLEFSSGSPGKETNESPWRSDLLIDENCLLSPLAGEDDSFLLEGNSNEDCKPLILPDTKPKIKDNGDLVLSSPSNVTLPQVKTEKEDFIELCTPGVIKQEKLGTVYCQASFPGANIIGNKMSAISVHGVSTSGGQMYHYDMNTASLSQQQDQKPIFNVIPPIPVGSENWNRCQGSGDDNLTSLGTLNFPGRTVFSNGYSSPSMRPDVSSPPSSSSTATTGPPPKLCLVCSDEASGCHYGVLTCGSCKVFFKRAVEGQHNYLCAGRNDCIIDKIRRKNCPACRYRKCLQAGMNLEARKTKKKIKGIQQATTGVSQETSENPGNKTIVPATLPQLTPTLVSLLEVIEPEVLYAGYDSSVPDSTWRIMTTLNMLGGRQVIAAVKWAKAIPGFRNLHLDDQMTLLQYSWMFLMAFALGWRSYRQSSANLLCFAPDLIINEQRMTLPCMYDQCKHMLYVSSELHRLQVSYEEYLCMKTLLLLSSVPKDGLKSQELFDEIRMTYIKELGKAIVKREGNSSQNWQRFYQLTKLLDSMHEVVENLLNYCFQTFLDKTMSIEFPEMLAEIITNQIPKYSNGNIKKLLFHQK

CCOc1ccc(Br)cc1CC(=O)O
inactive: activity change, negative = inhibition [1] 8.45% | activity change, negative = inhibition [2] -5.28% | activity, negative = inhibition [3] 12.6% | Potency [4] > 20.6 µM

Cc1ccc(N(CN2C(=O)C3CC=CCC3C2=O)C(=O)c2ccco2)cc1Cl (stereo not given)
inactive: activity change, negative = inhibition [1] -4.76% | activity change, negative = inhibition [2] 9.09% | activity, negative = inhibition [3] -11% | Potency [4] > 20.6 µM

COC(=O)CSc1nc2c(c(=O)n(C)c(=O)n2C)n1CCC(C)C
inactive: activity change, negative = inhibition [1] 10.4% | activity change, negative = inhibition [2] -5.51% | activity, negative = inhibition [3] 6.93% | Potency [4] > 20.6 µM

CC(C)c1cc(NCCCN2CCOCC2)n2c(nc3ccccc32)c1C#N
inactive: activity change, negative = inhibition [1] -14.3% | activity change, negative = inhibition [2] -9.44% | activity, negative = inhibition [3] 0.608% | Potency [4] > 20.6 µM

CCOC(=O)c1ccc(NCC(O)COc2ccccc2)cc1 (stereo not given)
inactive: activity change, negative = inhibition [1] -4.75% | activity change, negative = inhibition [2] -1.02% | activity, negative = inhibition [3] -4.83% | Potency [4] > 20.6 µM

COc1ccc2c(c1)[nH]c1c(=O)n(CC3CCCO3)cnc12 (stereo not given)
inactive: activity change, negative = inhibition [1] -4.81% | activity change, negative = inhibition [2] 16.4% | activity, negative = inhibition [3] 2.17% | Potency [4] > 20.6 µM

O=C(NCCN1CCOCC1)c1ccc(=O)oc1
inactive: activity change, negative = inhibition [1] 4.3% | activity change, negative = inhibition [2] 8.89% | activity, negative = inhibition [3] 4.33% | Potency [4] > 20.6 µM

CCCCOc1ccc(C2CC(=O)N(C)C2=O)cc1 (stereo not given)
inactive: activity change, negative = inhibition [1] -14.6% | activity change, negative = inhibition [2] -3.42% | activity, negative = inhibition [3] 4.12% | Potency [4] > 20.6 µM

Cc1cc(NC(=O)CSc2nc(-c3cccnc3)ccc2C#N)no1
inactive: activity change, negative = inhibition [1] -14.4% | activity change, negative = inhibition [2] 6.09% | activity, negative = inhibition [3] -9.33% | Potency [4] > 20.6 µM

c1ccc(CSc2nnc(SCc3ccccn3)s2)nc1
inactive: activity change, negative = inhibition [1] -9.4% | activity change, negative = inhibition [2] 3.91% | activity, negative = inhibition [3] -4.62% | Potency [4] > 20.6 µM

CC(C)OC(=O)CCNc1n[nH]c(=O)[nH]c1=O
inactive: activity change, negative = inhibition [1] 5.78% | activity change, negative = inhibition [2] 0.573% | activity, negative = inhibition [3] 0.163% | Potency [4] > 20.6 µM

COc1ccc(OC)c(C2C(C#N)=C(N)Oc3cc(C)[nH]c(=O)c32)c1 (stereo not given)
inactive: activity change, negative = inhibition [1] -7.62% | activity change, negative = inhibition [2] -4.06% | activity, negative = inhibition [3] 3.99% | Potency [4] > 20.6 µM

CCCCc1nc2sc3c(c2c(=O)[nH]1)CCC3
inactive: activity change, negative = inhibition [1] -16.9% | activity change, negative = inhibition [2] -7.93% | activity, negative = inhibition [3] -2.54% | Potency [4] > 20.6 µM

COc1cccc(/C(O)=C2/C(=O)C(=O)N(CCN(C)C)C2c2ccc(Br)cc2)c1 (stereo not given)
inactive: activity change, negative = inhibition [1] -1.11% | activity change, negative = inhibition [2] 20.3% | activity, negative = inhibition [3] 0.896% | Potency [4] > 20.6 µM

CC(C)Oc1ccc(/C(O)=C2/C(=O)C(=O)N(CCN3CCOCC3)C2c2ccccc2)cc1 (stereo not given)
inactive: activity change, negative = inhibition [1] -9.89% | activity change, negative = inhibition [2] 19.7% | activity, negative = inhibition [3] -0.677% | Potency [4] > 20.6 µM

CCOC(=O)CC(=O)CSc1nc2c(cc1C#N)CCCCC2
inactive: activity change, negative = inhibition [1] 2.56% | activity change, negative = inhibition [2] 1.41% | activity, negative = inhibition [3] -7.32% | Potency [4] > 20.6 µM

O=C(Nn1cnnc1)C(c1ccccc1)c1ccccc1
inactive: activity change, negative = inhibition [1] 13.7% | activity change, negative = inhibition [2] -6.95% | activity, negative = inhibition [3] 3.83% | Potency [4] > 20.6 µM

C#CC1CN(Cc2ccccc2)CC(C#C)N1C (stereo not given)
inactive: activity change, negative = inhibition [1] 9.35% | activity change, negative = inhibition [2] -2.08% | activity, negative = inhibition [3] 9.92% | Potency [4] > 20.6 µM

Nc1cccc(C(=O)O)c1
inactive: activity change, negative = inhibition [1] 8.42% | activity change, negative = inhibition [2] 20.2% | activity, negative = inhibition [3] 4.89% | Potency [4] > 20.6 µM

CCCC(=O)Nn1cnc2c(c1=O)C1(CCCC1)Cc1ccccc1-2
inactive: activity change, negative = inhibition [1] -5.55% | activity change, negative = inhibition [2] -0.237% | activity, negative = inhibition [3] -0.176% | Potency [4] > 20.6 µM
